Results taken from article PMC12864922, “TDP-43 directly inhibits mRNA accumulation in neurites through modulation of mRNA stability”.
Over roughly 9,900 sequences, “r (bound/input frequency ratio)” has its median near 0.7; the highest 2% begin near 6.5. The sample holds the highest values, similar sequences and a random draw of the others, so the mix is not that of the screen.

B1: ENSMUSG00000042529.443|Kcnj12 (ssRNA)
RNA: GGGAGUUCUACAGUCCGACGAUCGCUUCGAUAUCCGCAUGCUAGAUGAAGCAGCUGCCCUGAGCCCAUCUGGUGCUGUGCACCUGGUCCUUGUCCAGCCGAGGGCCUGGGGGCAGAAGAACACACCAUAGGGAGGCCCUUGUAUGGGUGUCUGCCCUAUGUGAGGUCAUAGAAUGUUAAAUCUAUUUUAAACGGUGAAACUGGAGAAUUUUCAUGUUAUUUUCAAUAAUAGUGGUAUCUAAAGAUGUAGGCAACAAGACUAGACCACAUUAAAUGCAUUUUGAUCUCUUUGAAUGCUACUGUGCUCUUGCGGUCGCACUAGUGUGGAAUUCUCGGGUGUCAAGG
B2: ENSMUSG00000022095.41|Fam160b2|101:105 (ssRNA)
RNA: GGGAGUUCUACAGUCCGACGAUCGCUUCGAUAUCCGCAUGCUAUGAGGUUUCAAGGAGGUGCUGGCUCCUAAGGCAGUGGUAUUCUUGGAGCCUUUUAGAGGAGCUAGAGGAUGGCCAGUGAGCGCCUAGAUGCUGCCCUGCAACACAUGCGUGACUAUCUCUGCUAUAUUGUGACCAGGGCCACAACAUGAGACAACUCCAGGGGCCAGGGAGAUGAACUGCUGUCUUUGAGGCUGGCUAAAAAAACAAUCCAGUCCAGAGAGAUGGGGAGGGGGGGAGCAAGAACCCUGUCUGUUACAUUACUCUUGCGGUCGCACUAGUGUGGAAUUCUCGGGUGUCAAGG
B3: ENSMUSG00000031028.396|Tub|202:206 (ssRNA)
RNA: GGGAGUUCUACAGUCCGACGAUCGCUUCGAUAUCCGCAUGCUAUUGACCACUGGCGCUGUGAACACAGGCUAAUGGACUUCAGAUACCAGGGCCCCGGGAUCACCUGGGUUAGCCUCUCCCACAGGAAGAUCCCUUACCCCUCAUCCCCUCUUCUUUUUGGUCCUUGGCUGGGUAGCAAAUUGGUGAGAAGAGCAGCCUAGUCUGUAAGAGUGCAGGGCAGCUGGAACCUUAGGCAGCUCCUCUCAUACCUACCGGCUCCACACCCUAACACUCUCCACCCUCUGCUCCAAACCAGUUCUUCUCUCUUGCGGUCGCACUAGUGUGGAAUUCUCGGGUGUCAAGG
B4: ENSMUSG00000028439.149|Fam219a (ssRNA)
RNA: GGGAGUUCUACAGUCCGACGAUCGCUUCGAUAUCCGCAUGCUAGAAGCAAGAGAUAAGGCUGGCCUCCUGUGCCCCAUUGCCAUUUCACCCUAGCUCAAAGUCCAGGAGCCAGGCUUCCAGAAAGGCUCUUCAAGAGCAAGCUUAAGGAAAUACAGUGAGCCAAGUGGCUGUAUGAUAUGGUAUGGUAUGGUAUGGUAUGGUAUGGUAUGGUAUGCACAUGUGUGUGCAUGUGUGUGUGCCUGUGUGUGUGCGUGUGCGUGUGUGUAUGUGUGUGCGUGUGUGUGUGUGUGUGUUGUACCCGACUCUUGCGGUCGCACUAGUGUGGAAUUCUCGGGUGUCAAGG
B5: ENSMUSG00000028439.136|Fam219a (ssRNA)
RNA: GGGAGUUCUACAGUCCGACGAUCGCUUCGAUAUCCGCAUGCUAAACCAGUGCAUCUGUCUCUCUGCCUCAUCCCCACACCGCCCUGCCACCCCCAGUCUUCUGUCUAUUGGUUCCAGGCUGGAAGCAAGAGAUAAGGCUGGCCUCCUGUGCCCCAUUGCCAUUUCACCCUAGCUCAAAGUCCAGGAGCCAGGCUUCCAGAAAGGCUCUUCAAGAGCAAGCUUAAGGAAAUACAGUGAGCCAAGUGGCUGUAUGAUAUGGUAUGGUAUGGUAUGGUAUGGUAUGGUAUGGUAUGCACAUGUGUGCUCUUGCGGUCGCACUAGUGUGGAAUUCUCGGGUGUCAAGG
B6: ENSMUSG00000028439.148|Fam219a|134:138;144:178;183:190;193:202;205:214;216:220;222:238;240:257 (ssRNA)
RNA: GGGAGUUCUACAGUCCGACGAUCGCUUCGAUAUCCGCAUGCUAAGGCUGGAAGCAAGAGAUAAGGCUGGCCUCCUGUGCCCCAUUGCCAUUUCACCCUAGCUCAAAGUCCAGGAGCCAGGCUUCCAGAAAGGCUCUUCAAGAGCAAGCUUAAGGAAAUACAGUGAGCCAAGUGGCUCAUACAUAUGCAUACCAUACCAUACCAUACCAUACCAUACCAUACCACAACACACACCAACACACACACCCACACACACACCCACACCCACACACAUACACACACCCACACACACACACACACAUGUCUCUUGCGGUCGCACUAGUGUGGAAUUCUCGGGUGUCAAGG
B7: ENSMUSG00000028439.151|Fam219a (ssRNA)
RNA: GGGAGUUCUACAGUCCGACGAUCGCUUCGAUAUCCGCAUGCUAAAGGCUGGCCUCCUGUGCCCCAUUGCCAUUUCACCCUAGCUCAAAGUCCAGGAGCCAGGCUUCCAGAAAGGCUCUUCAAGAGCAAGCUUAAGGAAAUACAGUGAGCCAAGUGGCUGUAUGAUAUGGUAUGGUAUGGUAUGGUAUGGUAUGGUAUGGUAUGCACAUGUGUGUGCAUGUGUGUGUGCCUGUGUGUGUGCGUGUGCGUGUGUGUAUGUGUGUGCGUGUGUGUGUGUGUGUGUUGUACCCGAGUGUGUGUUGAGCUCUUGCGGUCGCACUAGUGUGGAAUUCUCGGGUGUCAAGG
B8: ENSMUSG00000028439.152|Fam219a (ssRNA)
RNA: GGGAGUUCUACAGUCCGACGAUCGCUUCGAUAUCCGCAUGCUAGGCCUCCUGUGCCCCAUUGCCAUUUCACCCUAGCUCAAAGUCCAGGAGCCAGGCUUCCAGAAAGGCUCUUCAAGAGCAAGCUUAAGGAAAUACAGUGAGCCAAGUGGCUGUAUGAUAUGGUAUGGUAUGGUAUGGUAUGGUAUGGUAUGGUAUGCACAUGUGUGUGCAUGUGUGUGUGCCUGUGUGUGUGCGUGUGCGUGUGUGUAUGUGUGUGCGUGUGUGUGUGUGUGUGUUGUACCCGAGUGUGUGUUGAGCCUAUCCUCUUGCGGUCGCACUAGUGUGGAAUUCUCGGGUGUCAAGG
B9: ENSMUSG00000028439.150|Fam219a (ssRNA)
RNA: GGGAGUUCUACAGUCCGACGAUCGCUUCGAUAUCCGCAUGCUAAGAGAUAAGGCUGGCCUCCUGUGCCCCAUUGCCAUUUCACCCUAGCUCAAAGUCCAGGAGCCAGGCUUCCAGAAAGGCUCUUCAAGAGCAAGCUUAAGGAAAUACAGUGAGCCAAGUGGCUGUAUGAUAUGGUAUGGUAUGGUAUGGUAUGGUAUGGUAUGGUAUGCACAUGUGUGUGCAUGUGUGUGUGCCUGUGUGUGUGCGUGUGCGUGUGUGUAUGUGUGUGCGUGUGUGUGUGUGUGUGUUGUACCCGAGUGUGUCUCUUGCGGUCGCACUAGUGUGGAAUUCUCGGGUGUCAAGG

The binders below were run against TDP-43 (Homo sapiens, UniProt Q13148 1-414) (assay: RNA Bind-n-Seq with designed 260-mer pool; 25 mM Tris-HCl, 150 mM KCl, 3 mM MgCl2, BSA (printed 500 mg/mL), 20 units/mL SUPERase IN; pH not stated; 500 nM RNA pool, 1 h, 4 C; TDP-43 5, 50, 500 nM; high values mean tight binding). Settings: protein: recombinant; tags: SBP (GST cleaved off with PreScission; pGEX-GST-SBP).
Outline: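 The incubation lasted 1 h at 4 °C and used 500 nM of an in vitro-transcribed 260-nt 3′ UTR oligo pool with recombinant SBP-tagged TDP-43 at 5, 50 or 500 nM immobilized on streptavidin beads. It took place in 25 mM Tris-HCl, 150 mM KCl, 3 mM MgCl2, BSA and SUPERase IN. Bound RNA was washed, eluted with biotin, converted to cDNA, PCR-amplified and sequenced to give R, each oligo's normalized abundance in the bound sample divided by that in input. Two independent protein batches provided the duplicates.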

TDP-43, sequence (Q13148 whole entry): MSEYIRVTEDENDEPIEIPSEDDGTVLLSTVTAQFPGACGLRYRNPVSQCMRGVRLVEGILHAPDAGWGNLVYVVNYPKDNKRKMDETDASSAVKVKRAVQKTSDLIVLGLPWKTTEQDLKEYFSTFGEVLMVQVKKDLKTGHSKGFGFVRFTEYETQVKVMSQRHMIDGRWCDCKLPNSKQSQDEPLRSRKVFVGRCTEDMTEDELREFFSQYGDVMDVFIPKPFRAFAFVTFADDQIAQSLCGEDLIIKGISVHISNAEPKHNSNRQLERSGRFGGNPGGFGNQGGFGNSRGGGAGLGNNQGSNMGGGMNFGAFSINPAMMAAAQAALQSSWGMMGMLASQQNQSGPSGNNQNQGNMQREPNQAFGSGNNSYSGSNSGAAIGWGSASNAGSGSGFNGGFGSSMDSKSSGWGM

Row | Binder | binding signal
1 | B1 | 1.32 R (bound/input frequency ratio)
2 | B2 | 1 R (bound/input frequency ratio)
3 | B3 | 1.04 R (bound/input frequency ratio)
4 | B4 | 6.67 R (bound/input frequency ratio)
5 | B5 | 1.84 R (bound/input frequency ratio)
6 | B6 | 4.64 R (bound/input frequency ratio)
7 | B7 | 6.07 R (bound/input frequency ratio)
8 | B8 | 7.8 R (bound/input frequency ratio)
9 | B9 | 7.17 R (bound/input frequency ratio)
